PubChem BioAssay AID1159580 (chemical genetic matrix, 2015)
Values joined by “and” are separate entries in the source; they are usually repeats but may differ in a detail not shown here. Identical values can stand only once. Hit rate of the full screen: of about 5,500 compounds, about 2,000 (36%) were called active. About 18% were inconclusive and are not listed. No stated cut-off is given here; in the data, active means normalized growth mostly below about 0.91 (no sharp cut-off); inconclusive means no clear call, values can overlap the other calls; inactive means mostly above about 0.92. Some of the results follow.

Experiment: chemical genetic growth profiling, strain panel (AID 1159580);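 further: tested at 20 µM; growth read once vehicle control cultures reached saturation at 30 °C; 1 = growth at the plate median or of vehicle wells; lower values mean less growth of the strain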
Details: S. cerevisiae deletion strains, growth OD

Measured: normalized growth

CCOC(=O)[C@H](CCc1ccccc1)N[C@H]1CCc2ccccc2N(CC(=O)O)C1=O
inactive: locus YAL013W, strain DEP1, active compounds read low 0.989 | locus YAL021C, strain ccr4, active compounds read low 0.961 | locus YAL026C, strain drs2, active compounds read low 0.959 | locus YAL030W, strain snc1, active compounds read low 0.992 | locus YBL061C, strain skt5, active compounds read low 0.988 | locus YBR009C, strain hhf1, active compounds read low 0.973 | locus YBR021W, strain FUR4, active compounds read low 0.978 | locus YBR023C, strain chs3, active compounds read low 0.989 | locus YBR171W, strain sec66, active compounds read low 0.976 | locus YBR229C, strain ROT2, active compounds read low 0.986 | locus YBR231C, strain swc5, active compounds read low 0.96 | locus YBR279W, strain paf1, active compounds read low 0.987 | locus YCL011C, strain gbp2, active compounds read low 0.992 | locus YCL016C, strain dcc1, active compounds read low 0.981 | locus YCL029C, strain bik1, active compounds read low 0.966 | locus YCL061C, strain MRC1, active compounds read low 0.979 | locus YCL069W, strain vba3, active compounds read low 0.99 | locus YCR088W, strain abp1, active compounds read low 0.975 | locus YDL005C, strain med2, active compounds read low 0.972 | locus YDL035C, strain GPR1, active compounds read low 0.998 | locus YDL040C, strain nat1, active compounds read low 0.995 | locus YDL074C, strain BRE1, active compounds read low 0.998 | locus YDL101C, strain DUN1, active compounds read low 0.983 | locus YDL134C, strain PPH21, active compounds read low 0.998 | locus YDL185W, strain tfp1, active compounds read low 0.978 | locus YDL192W, strain arf1, active compounds read low 0.97 | locus YDR001C, strain nth1, active compounds read low 1.01 | locus YDR069C, strain doa4, active compounds read low 0.978 | locus YDR101C, strain arx1, active compounds read low 0.98 | locus YDR137W, strain rgp1, active compounds read low 0.992 | locus YDR150W, strain NUM1, active compounds read low 0.987 | locus YDR159W, strain sac3, active compounds read low 1.01 | locus YDR162C, strain NBP2, active compounds read low 0.987 | locus YDR195W, strain ref2 0.961 | locus YDR297W, strain sur2, active compounds read low 0.99 | locus YDR318W, strain mcm21, active compounds read low 0.977 | locus YDR334W, strain swr1, active compounds read low 0.988 | locus YDR335W, strain msn5, active compounds read low 0.983 | locus YDR388W, active compounds read low 0.976 | locus YDR392W, strain spt3, active compounds read low 0.963 | locus YDR502C, strain sam2, active compounds read low 0.985 | locus YEL003W, strain gim4, active compounds read low 0.992 | locus YEL037C, strain rad23, active compounds read low 0.982 | locus YEL061C, strain CIN8 (second series), active compounds read low 0.986 | locus YEL061C, strain CIN8, active compounds read low 0.989 | locus YER015W, strain faa2, active compounds read low 0.985 | locus YER016W, strain bim1, active compounds read low 0.979 | locus YER110C, active compounds read low 0.979 | locus YER111C, strain swi4, active compounds read low 1 | locus YER155C, strain BEM2 (second series), active compounds read low 0.902 | locus YER155C, strain BEM2, active compounds read low 0.984 | locus YER167W, strain BCK2, active compounds read low 0.984 | locus YFR010W, strain ubp6, active compounds read low 0.982 | locus YGL078C, strain dbp3, active compounds read low 0.977 | locus YGL086W, strain mad1, active compounds read low 0.988 | locus YGL167C, strain pmr1, active compounds read low 0.983 | locus YGL173C, strain kem1, active compounds read low 0.974 | locus YGL227W, strain vid30, active compounds read low 0.965 | locus YGL240W, strain doc1, active compounds read low 0.949 | locus YGL248W, strain PDE1, active compounds read low 0.983 | locus YGL253W, strain hxk2, active compounds read low 0.999 | locus YGR078C, strain PAC10, active compounds read low 1.01 | locus YGR135W, strain pre9, active compounds read low 0.985 | locus YGR229C, strain SMI1, active compounds read low 0.994 | locus YGR252W, strain gcn5, active compounds read low 1.04 | locus YHR013C, strain ard1, active compounds read low 0.977 | locus YHR027C, strain rpn1, active compounds read low 0.992 | locus YHR030C, strain SLT2, active compounds read low 0.981 and 0.964 | locus YHR079C, strain IRE1 (second series), active compounds read low 0.969 | locus YHR079C, strain IRE1, active compounds read low 0.964 | locus YHR094C, strain hxt1, active compounds read low 0.976 | locus YHR129C, strain ARP1, active compounds read low 0.988 | locus YHR142W, strain chs7, active compounds read low 0.986 | locus YHR200W, strain rpn10, active compounds read low 0.979 | locus YIL066C, strain RNR3, active compounds read low 0.985 | locus YIL073C, strain SPO22, active compounds read low 1.01 | locus YIL125W, strain kgd1, active compounds read low 0.978 | locus YIR030C, strain dcg1, active compounds read low 0.968 | locus YJL092W, strain hpr5, active compounds read low 0.988 | locus YJL095W, strain BCK1 (second series), active compounds read low 0.979 | locus YJL095W, strain BCK1, active compounds read low 0.99 and 0.984 | locus YJL115W, strain asf1, active compounds read low 0.969 | locus YJL129C, strain trk1, active compounds read low 0.973 | locus YJL134W, strain LCB3, active compounds read low 0.979 | locus YJL154C, strain vps35, active compounds read low 0.992 | locus YJL164C, strain tpk1, active compounds read low 0.97 | locus YJL166W, strain qcr8, active compounds read low 0.964 | locus YJL168C, strain set2, active compounds read low 0.973 | locus YJL187C, strain SWE1 (second series), active compounds read low 0.986 | locus YJR043C, strain POL32, active compounds read low 0.984 | locus YJR066W, strain TOR1, active compounds read low 0.942
